Test results: PubChem BioAssay AID2253 (Southern Research Specialized Biocontainment Screening …, 2010)
About 1,300 (59%) of roughly 2,200 compounds were called active. The rule behind the calls is not given here. The set was probably picked from earlier hits. These entries were drawn from the full list. Entries with a potency or affinity are not part of this list.

test: human monocytic cell viability reduction – S. typhimurium screen hits, cytotoxicity control for Salmonella PhoP regulon inhibitors, dose response (AID 2253); details: THP-1 viability, CellTiter-Glo luminescence, 72 h; series mostly up to 50 µM; viability: at the top concentration

Structure (SMILES)	viability	outcome
CCn1c(SCc2ccc(F)cc2)nc2ccccc2c1=O	86.5% (inactive)	–
CCCc1cc(=O)oc2cc(OCC(=O)N3CCc4ccccc43)ccc12	96.1% (inactive)	–
COc1cccc(-n2c(N)c(C(=O)Nc3c(C)n(C)n(-c4ccccc4)c3=O)c3nc4ccccc4nc32)c1	87.9% (inactive)	–
COc1cc(Cc2cc(N)nc(N)n2)cc(OC)c1OC	82.9% (inactive)	–
Cn1c(N)c(C(=O)COC(=O)C2CCCCC2)c(=O)n(C)c1=O	92.8% (inactive)	–
CCC(OC(=O)C(NC(=O)c1ccccc1)c1ccccc1)C(=O)Nc1cc(C)on1 (stereo not given)	81.7% (inactive)	–
O=C(NCCc1ccc(Cl)cc1)/C(=C/c1cccnc1)NC(=O)c1ccccc1	82.7% (inactive)	–
O=C(N/N=C/c1coc2ccc(Cl)cc2c1=O)c1cc(O)cc(O)c1	88.3% (inactive)	–
Cc1occc1C(=O)n1cnc2ccccc21	83.7% (inactive)	–
O=c1[nH]c2ccccc2n1C1=CCCC1	101% (inactive)	–
Cc1ccc2c(c1)cc(CN(Cc1ccc3c(c1)OCO3)C(=O)c1cnccn1)c1nnnn12	84.1% (inactive)	–
COC(=O)c1sccc1N/N=C(\C)c1ccc(F)c(Cl)c1	105% (inactive)	–
CCOc1ccc(CSC(CC(=O)O)C(=O)O)cc1 (stereo not given)	95.8% (inactive)	–
CC(=O)N1C(=O)C2(C(C#N)=C(N)Oc3c2c(C)nn3-c2ccccc2)c2ccccc21 (stereo not given)	85.7% (inactive)	–
O=C(NCc1ccc2c(c1)OCO2)c1ccc(-n2cnnn2)cc1	84.5% (inactive)	–
Cc1cc(C)cc(NC(=O)CSc2nc3c(c(=O)[nH]2)CN(Cc2ccc(F)cc2)CC3)c1	81.4% [at 25 µM] (inactive)	–
Cn1cc(C(CC(=O)O)C(=O)O)c2ccccc21 (stereo not given)	86% (inactive)	–
c1ccc(OCCCN2CCCC2)cc1	96.7% (inactive)	–
CCOc1ccccc1OCC(=O)Nc1ccc(S(=O)(=O)Nc2nc(C)cc(C)n2)cc1	89.7% [at 25 µM] (inactive)	–
COCCNC(=O)c1ccccc1NS(=O)(=O)c1ccc(Br)s1	87.3% (inactive)	–
Cc1[nH]n(-c2ccccc2)c(=O)c1-c1ccc(Cl)cc1	89.1% (inactive)	–
Cc1nn(-c2ccccc2)c(C)c1C(=O)OC/C(O)=C(\C#N)c1nc2ccccc2[nH]1	97.8% (inactive)	–
C/C(=C\C(=O)OCCCCCCCCC(=O)O)C[C@@H]1OC[C@H](C[C@@H]2O[C@H]2[C@@H](C)[C@H](C)O)[C@@H](O)[C@H]1O	96.3% (inactive)	–

Structure (SMILES)	viability	outcome
Brc1ccc2cccnc2c1	88.6% (inactive)	–
O=C1C2C3c4ccccc4C(c4ccccc43)C2C(=O)N1c1cccc2cccnc12 (stereo not given)	81% (inactive)	–
CCc1cc2c(NCCC(=O)O)nc(C)nc2s1	93% (inactive)	–
c1ccc(Oc2cc(-c3ccccc3)ncn2)cc1	82.3% (inactive)	–
Fc1ccc(-c2n[nH]c(=S)n2/N=C/c2c[nH]c3ccccc23)cc1	89.4% (inactive)	–
CCOc1ccc(S(=O)(=O)Nc2ccc(C(=O)N/N=C/c3c(C)nn(-c4ccccc4)c3N3CCCC3)cc2)cc1	80.5% (inactive)	–
COc1ccc(-c2cc(C(=O)O)[nH]n2)cc1OC	99.8% (inactive)	–
Cc1cc(=O)[nH]c(N/N=C/c2c[nH]c3ccccc23)n1	86.4% (inactive)	–
Cn1cccc1C(=O)OCc1csc(-c2ccccc2)n1	92.6% (inactive)	–
N#CC1(C#N)COC23CCCCC2C1(C#N)C(=N)O3 (stereo not given)	109% (inactive)	–
O=C(NC(CO)Cc1ccc([N+](=O)[O-])cc1)C(Cl)Cl (stereo not given)	82.4% (inactive)	–
Cc1nc(C(=O)Nc2ccc(Cl)cc2)nn1-c1ccc([N+](=O)[O-])cc1	80.2% (inactive)	–
Cc1ccc(NC(=O)C2CC(=O)NC(N3CCCCC3)=N2)cc1Cl (stereo not given)	97.1% (inactive)	–
CCOC(=O)C1(S(=O)(=O)c2ccccc2)CCN(Cc2ccc(Cl)cc2)CC1	101% [at 25 µM] (inactive)	–
CCN(CC)C(=O)CP(=O)(c1ccccc1)c1ccccc1	89.9% (inactive)	–
CCn1c2ccccc2c2cc(NC(=O)C(C)Oc3ccccc3)ccc21 (stereo not given)	85.2% (inactive)	–
O=C(CCNS(=O)(=O)c1cccc2nsnc12)NCc1cccs1	96.8% (inactive)	–
O=C(OCC1COc2ccccc2O1)c1ccccc1F (stereo not given)	105% (inactive)	–
CCC1C2CN(C(C)=O)CC=C2C(C#N)=C(N)C1(C#N)C#N (stereo not given)	107% (inactive)	–
O=C(CCCN1C(=O)CCC1=O)Nc1ccc2c(c1)OCCO2	87.8% (inactive)	–
CCCNC(=O)CSc1nnc(C)s1	103% (inactive)	–
CC(=O)Nc1cccc(OC(=O)c2ccoc2C)c1	104% (inactive)	–
CO/N=C(/C(=O)N[C@@H]1C(=O)N2C(C(=O)O)=CCS[C@H]12)c1cnc(N)s1	111% (inactive)	–

Structure (SMILES)	viability	outcome
COc1ccc(-c2ccccc2)cc1NCc1ccccc1C	83.1% (inactive)	–
CCOC(=O)Cc1ccc2sc(-c3ccccc3)nc2c1	82.3% (inactive)	–
CC(C)NC(=O)CSc1nc(N)c(NC(=O)c2ccccc2F)c(=O)[nH]1	101% (inactive)	–
COC(=O)Cc1c(C)nc2nc(NCc3ccc(Cl)cc3)[nH]n2c1=O	92% (inactive)	–
CN1c2ccccc2C(O)=C(C(=O)Nc2ccccc2)S1(=O)=O	81.3% (inactive)	–
O=C(O)CCCCCN1C(=O)c2ccc(C(=O)O)cc2C1=O	92.1% (inactive)	–
CC(=O)N1N=C(c2ccco2)CC1c1ccc(Br)cc1 (stereo not given)	95.1% (inactive)	–
CCOC(=O)CN(C)Cc1c[nH]c2ccccc12	95.1% (inactive)	–
O=C(c1ccccc1S(=O)(=O)NCc1ccccc1)N1CCCC1	83.8% (inactive)	–
CN(C)CCOC(=O)Cc1ccc(Cl)cc1	106% (inactive)	–
O=C(c1cccnc1Nc1ccc2c(c1)CCC2)N1CCOCC1	87.5% (inactive)	–
Cn1c(=O)n(CC(=O)Nc2ccccc2)c2ccccc21	98.8% (inactive)	–
O=C(NCc1ccco1)c1ccc(Br)s1	99.7% (inactive)	–
O=C(/C=C/c1ccccc1)N/C(=C/c1ccccc1)C(=O)N1CCOCC1	91.7% (inactive)	–
CN(C)c1ccnc(-n2cccc2/C=N/OCc2ccccc2)c1C#N	84.2% (inactive)	–
COC(=O)c1sc2nc(CSc3nc4ccc(C)cc4[nH]3)[nH]c(=O)c2c1C	90.8% (inactive)	–
CCc1cccc2c(C#N)cn(CC(=O)NCCOC)c12	98.8% (inactive)	–
CN1CCN(c2c(F)cc3c(=O)c(C(=O)O)cn4c3c2SCC4)CC1	–	inactive
S=c1nc(-c2ccccc2)oc2c1CCCC2	93.2% (inactive)	–
CCC(CC)C(=O)NCCc1ccc(OC)cc1	84.2% (inactive)	–
COc1ccc(-c2ccc(C#N)c(SCC(=O)NCCc3ccccc3)n2)cc1OC	85.9% (inactive)	–
N#CC1=C(S)N(c2ccccc2)C(c2ccc(-c3ccccc3Cl)o2)NC1=O (stereo not given)	92.5% (inactive)	–
CCOC(=O)c1ccc2c(c1)C(=O)N(C1CCCCC1)C2=O	101% (inactive)	–

Structure (SMILES)	viability	outcome
O=c1c2ccccc2nnn1Cc1ccccn1	88.6% (inactive)	–
CCOC(=O)N1CCN(C(=O)c2cn(CC(C)C)c(=O)c3c2c2ccccc2n3C)CC1	92% (inactive)	–
N#CCOC(=O)c1sccc1-n1cccc1	98% (inactive)	–
Cc1cc(C)c(C#N)c(SCc2cn3ccccc3n2)n1	86.7% [at 25 µM] (inactive)	–
CCN(CC)c1nc2n(c(=O)n1)CCO2	87% (inactive)	–
COC(=O)Cc1c(O)ccn(Cc2ccc(F)cc2)c1=O	93.3% (inactive)	–
CC1CCN(C(c2cc3cc4c(cc3[nH]c2=O)OCO4)c2nnnn2CC2CCCO2)CC1 (stereo not given)	90% (inactive)	–
CCOC(=O)C1CCCN(C(=O)Cc2ccc(Cl)cc2)C1 (stereo not given)	93.5% (inactive)	–
Cc1ccc(N(CC(=O)N/N=C/c2ccco2)S(=O)(=O)c2ccccc2)cc1	80.2% (inactive)	–
COCC(=O)N=Nc1c(O)[nH]c2ccccc12	93.8% (inactive)	–
C=CCn1c(C)cc(C(=O)CSc2nc(N)cc(N)n2)c1C	82.7% (inactive)	–
COc1c(/C=N/Nc2nc(N3CCCCC3)nc(N3CCCCC3)n2)cccc1[N+](=O)[O-]	90.2% (inactive)	–
O=C(O)CC(NC(=S)NCc1ccccc1)C(=O)O (stereo not given)	86.3% (inactive)	–
CCCCN(C(=O)NC(=O)Nc1nc2ccc(OC)cc2s1)S(C)(=O)=O	83.8% (inactive)	–
CCOc1ccc(Nc2nc(NCCN3CCOCC3)nc(OC)n2)cc1	81.4% (inactive)	–
CCOc1ccc(NC(=O)CCC(=O)n2nc(C)cc2C)cc1	95.3% (inactive)	–
CNc1nc(Sc2ccccc2)cc(C(F)(F)F)n1	80.4% (inactive)	–
Cc1ccc(/C(O)=C2\C(=O)C(=O)N(CC(C)O)C2c2cccc(F)c2)cc1 (stereo not given)	96.5% (inactive)	–
NC(=O)CCc1c[nH]c2ccccc12	96.8% (inactive)	–
CCOC(=O)CCCc1c[nH]c2ccccc12	91% (inactive)	–
CC1COc2c(N3CCN(C)CC3)c(F)cc3c(=O)c(C(=O)O)cn1c23 (stereo not given)	84.5% (inactive)	–
CCOC(=O)c1c(/N=C/c2ccc(O)cc2O)sc2c1CCC2	82.9% (inactive)	–
Cn1ncc(N=Cc2ccccc2O)c1C(=O)Nc1ccccc1	93% (inactive)	–

Structure (SMILES)	viability	outcome
CCCc1ccc(C(=O)CCC(=O)O)cc1	88.6% (inactive)	–
CCOC(=O)c1ccccc1C(=O)N1CCOCCOCCOCC1	93.6% (inactive)	–
COc1ccccc1N1CCN(C(=O)CSc2nc3ccccc3o2)CC1	80.6% (inactive)	–
COc1ccc(C2C(C#N)=C(N)OC3=C2C(=O)CCC3)cc1Cn1cc([N+](=O)[O-])cn1 (stereo not given)	80.3% (inactive)	–
Cc1ccc2nc(SCC(=O)c3c(C)[nH]c4ccccc34)[nH]c2c1	98.8% [at 25 µM] (inactive)	–
CCOC(=O)c1[nH]c2ccccc2c1NC(=O)C(C)(C)C	94.1% (inactive)	–
CNC(=O)CSc1nnc(-c2cccnc2)n1CCc1ccccc1	108% (inactive)	–
CCCCC1CCC(C(=O)Nc2ccccc2)CC1 (stereo not given)	97.9% (inactive)	–
Cc1cccc(NC(=O)c2ccc(Cn3cc(C(F)(F)F)ccc3=O)cc2)c1	83% (inactive)	–
Cn1cnnc1SCC(=O)Nc1cccc(C(=O)O)c1	93.3% (inactive)	–
S=C(c1ccc2c(c1)OCO2)N1CCCC1	97.4% (inactive)	–
c1ccc(-c2ncnc3nc4n(c23)CCC4)cc1	107% (inactive)	–
Cc1c(Cl)cccc1NC(=O)CSc1ncnc2c1cnn2CCc1ccccc1	95.6% (inactive)	–
COC(=O)C1C(O)C(C)C(O)C(C)(O)/C=C\C=C(/C)C(=O)Nc2c(C)c(OC(C)=O)c3c(c2O)C(=O)C(C)=C2OCOC(=C23)/C(C)=C/C(C)(O)C(O)C(C)C1O (stereo not given)	91.6% (inactive)	–
CCSc1nnc(NC(=O)Cc2cccc(OC)c2)s1	96.9% (inactive)	–
CNc1nnc(-c2cccc(N(C)C)c2)s1	82.4% (inactive)	–
O=C(COc1ncnc2sccc12)N1CCN(S(=O)(=O)c2ccc(Cl)cc2)CC1	94.2% (inactive)	–
COc1cccc(OCC(O)CN2CCN(c3ccccn3)CC2)c1 (stereo not given)	98.9% (inactive)	–
C=CCOc1ccccc1CNCCCN1CCOCC1	87.5% (inactive)	–
Cc1ccc(NC(=S)NCCc2ccccc2)c(C)c1	80.4% (inactive)	–
COc1ccc(OC)c(NC(=S)NCCCN2CCOCC2)c1	91.4% (inactive)	–
c1ccc(Cn2nnc3c(NCc4ccc5c(c4)OCO5)nc(C4CC4)nc32)cc1	115% (inactive)	–
O=C(O)c1cc(NCc2ccc3c(c2)OCO3)ccc1N1CCOCC1	99.6% (inactive)	–
